Where “and” joins values, the source holds several entries; their conditions need not be identical. Identical values can stand only once. This is part of a sample that, as a whole, favours compounds with a hit. Of some 79,000 tested, about 15% had one in any assay. Values without a mark were called inactive. Calls of active or inactive are those of the source. Cut-off read from the data, not from the text of the source: active = growth inhibition above about 70%; inactive = the rest.
experiment: NCI Yeast Anticancer Drug Screen. Data for the mec2-1 strain (AID 157); settings: S. cerevisiae mec2-1 strain, at 5.0 µM (retest, dose inferred, filed as 0.5), active compounds read high
Procedure: Growth inhibition of yeast strains with defined genetic alterations is measured as a screen for potential anti-cancer activity. Selected strains with alterations in DNA damage repair or cell cycle control were exposed to compounds and growth inhibition was measured relative to vehicle treated controls. The strain used in this assay is mec2-1

| SMILES | growth inhibition |
| --- | --- |
| CC(O)C(=O)NC1CCCCC1 (stereo not given) | 1% |

same assay, conditions: S. cerevisiae mec2-1 strain, at 50.0 µM (retest, dose inferred, filed as 5.0), active compounds read high

| SMILES | growth inhibition |
| --- | --- |
| CC(O)C(=O)NC1CCCCC1 (stereo not given) | 1% |

same assay, conditions: S. cerevisiae mec2-1 strain, active compounds read high; at 50.0 µM unless noted

| SMILES | growth inhibition |
| --- | --- |
| CCc1ccc(-c2cc(-c3ccc(CC)cc3)cc(-c3ccc(CC)cc3)c2)cc1 | -10.1% |
| O=[N+]([O-])c1ccc(Sc2ncnc3c2ncn3C2OC(CO)C(O)C2O)c2nonc12 (stereo not given) | -12.4% |
| Cc1ccc(C2=Nc3cc(C)c(Cl)cc3S(=O)(=O)NN2)cc1 | -24.9% |
| NNc1nc(N2CCCCC2)c2[nH]cnc2n1 | -7.65% |
| COc1ccc(C(=O)/C=C/c2ccc(OCC#N)cc2)cc1OC | -61.4% |
| C/C(=N\NC(=S)N1CCCCCC1)c1nccnc1C | 90.5% (active) |
| COc1ccc2nc(C(=O)c3ccccc3)c(C)cc2c1 | -28.5% |
| CC1CCCCN1Cc1ccccc1COC(=O)c1ccc([N+](=O)[O-])cc1Cl (stereo not given) | 30.4% |
| CCCCCCCSCC(=O)OCC | -19.8% |
| Cc1ccc(C(=O)O)c(/C=C2\Cc3cc(C)cc(C)c3C2=O)c1 | 14.8% |
| CC(C)OC(=O)Oc1cccc(OC(=O)OC(C)C)c1 | -28.8% |
| CC1(c2nc3ccccc3[nH]2)CCC(C(N)=O)C(C)(C)O1 (stereo not given) | -13.2% |
| Nc1ccc(S(=O)(=O)Nc2cc(C(F)(F)F)cc(C(F)(F)F)c2)cc1 | 16.6% |
| Cc1ccc(C)n1CCCCCCCn1c(C)ccc1C | -3.5% |
| O=C(Nc1nncs1)c1cnccn1 | -6.3% |
| COc1cc(C)cc(C(=O)O)c1 | -3.5% |
| COC(=O)/C=C(\C(=O)OC)N1CCCCC1 | -3.8% |
| CCCC(C)C(C(=O)OCC)C(=O)OCC (stereo not given) | -14.5% and -5.6% |
| O=C(CCC(=O)c1ccccc1)NCc1ccccc1 | -6.2% |

| SMILES | growth inhibition |
| --- | --- |
| COc1c(OC(C)=O)c(OC(C)=O)cc2c1-c1ccc(SC)c(=O)cc1C(NC(C)=O)CC2 (stereo not given) | 3.5% |
| Nc1cccc2c1nc(NCCO)c1ccccc12 | 3.5% |
| COc1cc2c(c(OC)c1OC)-c1ccc(SC)c(=O)cc1[C@@H](NC(=O)CCl)CC2 | 19.6% |
| CCC(CC)NC(CC)COC(=O)c1ccc(N)cc1 (stereo not given) | -4.3% |
| C=C1CC(COc2ccc3c(C)c(C)c(=O)oc3c2C)(c2ccccc2)OC1=O (stereo not given) | -3.75% |
| CC(C)(C)NC(=O)C(Br)c1ccccc1 (stereo not given) | 23.1% |
| Cn1ccn(C2CCCCC2)c1=O | 5.1% |
| CCN(CC)C(=O)/C=C/c1ccccc1 | -28.6% |
| CC(=O)Cc1ncn(-c2cc(C)on2)n1 | -20.4% |
| Cc1ccc(S(=O)(=O)C2OC(CO)C(O)C(O)C2O)cc1 (stereo not given) | -16.6% |
| CCOC(=O)/C(SC#N)=C(/N)N1CCCC1 | -43.8% |
| COC(=O)C1(c2ccccc2)N=C(c2ccc(C)cc2)ON1c1ccccc1 (stereo not given) | 7.05% |
| COc1cccc(Br)n1 | -17.1% |
| CC(=O)c1cccc(NC(=O)CCCCCCCCC(=O)Nc2cccc(C(C)=O)c2)c1 | -0.7% |
| CC1(C)N=C(N)N=C(N)N1CCCOc1ccc(N)cc1 | -4.65% |
| COC(=O)CSSC(C)C | -15.3% |
| CC1C(=O)C(c2cccs2)(C2CCCCC2)CC[N+]1(C)C (stereo not given) | 4.5% |
| N#Cc1[nH]c(=O)n(-c2ccc([N+](=O)[O-])cc2)c1N | -59.8% |
| CCCCCCCCCCCCCCCCCn1nnnc1N | 11.6% |

Source: PubChem BioAssay (NCI)
